Pf growth 48h = P. falciparum growth inhibition at 48 hours (one generation). P. falciparum luciferase growth in erythrocytes, 48 h. Potency, µM (top dose mostly 28.7 µM), actives largely listed as inhibitors. actives 5.9% (n = 310,000). AID 504832
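Luciferase-expressing P. falciparum in infected erythrocytes (2% hematocrit, 0.1% parasitemia final) in RPMI 1640/0.5% Albumax were exposed to compound for 48 hours at 37 C, 5% CO2; growth read as luminescence.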
NS1 function inh = blocks influenza NS1 protein function | Potency, µM (top dose mostly 46.1 µM) | actives 0.4% (n = 270,000); calls by dose curve; note: actives are rising curves; nearly all actives have a fitted effect of over 50% in size
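OD600 was taken as the measure of yeast growth restored by compound in an NS1-expressing S. cerevisiae strain. Cells had been washed out of glucose medium and diluted 1:100 into galactose -URA medium, pH 6.0.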
Shiga toxin inh = blocks Shiga toxin action in Vero cells; Vero cells, Shiga toxin protein synthesis inhibition reporter; inhibition, % at 38.7 µM; actives 9.2% (n = 290,000); in the data active = inhibition mostly above about 28%, no sharp cut-off; inactive = mostly below about 43%
Pf growth 96h = inhibits malaria parasite growth, 96 h; actives 6.9% (n = 320,000); AID 504834; P. falciparum luciferase reporter growth, 96 h; Potency, µM (highest dose often 28.7 µM), most hits filed as inhibitors
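P. falciparum expressing integrated firefly luciferase grown in erythrocytes (2% hematocrit, 0.05% parasitemia final) with compounds for 96 hours at 37 C, 5% CO2. Growth inhibition read as loss of luminescence after adding luciferase detection reagent.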
Cycloheximide cs = counter-screen for Shiga toxin inhibitors: cycloheximide protein synthesis inhibition | cell reporter, cycloheximide protein synthesis inhibition counterscreen | max response, % | AID 2314 | actives 12% (n = 300,000); in the data active = max response mostly above about 13%, no sharp cut-off; inactive = mostly below about 14%; note: read at 38.3 µM for the half of the compounds with a filed dose
Of the large screens only hits and unclear results are named; the others gave an inactive call. Shown are actives, neighbours in structure and some others; about 21% of the full set was active somewhere. Unless noted, calls come from the whole dose curve; as a rule, active = well fitted inhibition curve with a large enough effect; inconclusive = small, poorly fitted or top-dose-only effect, or another doubt; inactive = no such curve, though single readings can be large or run the other way.

COc1cc2c(cc1OC)-c1cc(Nc3ccc(F)cc3)nc(=O)n1CC2	Pf growth 48h 2.1µM, Pf growth 96h 1.2µM
COc1cc(/C=C/C(=O)OCC(=O)N2CCN(C(=O)c3ccco3)CC2)ccc1O	none
O=C(CCSc1ccc(Cl)cc1)c1ccco1	Pf growth 96h inconclusive
O=C(O)c1ccccc1COc1ccccc1Cl	none
O=C(NCc1ccco1)/C(=C\c1cccs1)NC(=O)c1ccco1	Pf growth 96h 4.15µM (no result: NS1 function inh)
NC(=O)c1cc[n+](CC(=O)c2ccc(NC(=O)c3ccccc3)cc2)cc1	none (no result: NS1 function inh)
CC(=O)c1cccc(Nc2nc(-c3sc(N)nc3C)cs2)c1	Pf growth 48h inconclusive, Pf growth 96h 16.5µM, Cycloheximide cs 20.2
CCN(CC(=O)Nc1c(F)cccc1F)C(=O)Cc1ccc(S(=O)(=O)N2CCOCC2)s1	Pf growth 48h inconclusive (no result: NS1 function inh, Shiga toxin inh, Cycloheximide cs)
COc1ccc(C2c3c(ncn(CCN4CCOCC4)c3=N)Oc3ccc4ccccc4c32)cc1OC (stereo not given)	Pf growth 48h 4.15µM, Pf growth 96h 0.586µM
O=C(O)c1cc(C(=O)O)c(C(=O)N(Cc2cccc(Oc3ccccc3)c2)[C@H]2CCCc3ccccc32)cc1C(=O)O	none (no result: Pf growth 48h, NS1 function inh, Pf growth 96h)
COC(=O)C1=C(c2ccc(F)cc2OCc2ccccc2)C[C@@H]2CC[C@H]1N2C(=O)NCc1cccc(OC)c1	Pf growth 48h 9.3µM, Pf growth 96h inconclusive (no result: NS1 function inh, Shiga toxin inh, Cycloheximide cs)
Cc1ccc(CNc2ccc(N3CCOCC3)c(C(=O)O)c2)s1	none (no result: Pf growth 96h)
COCC(=O)Nc1nc2ccc(C)cc2s1	Shiga toxin inh 64.8, Cycloheximide cs 51.9 (no result: Pf growth 96h)
COc1ccc(-c2nnn(Cc3ccccc3)n2)cc1	Shiga toxin inh 86.4, Pf growth 96h 13.1µM, Cycloheximide cs 44.1
CSc1ccc(C(=O)N2CCc3ccc(NC(=O)c4ccccn4)cc3C2)cc1	Pf growth 48h inconclusive, Shiga toxin inh 107, Pf growth 96h 15µM, Cycloheximide cs 58
COc1cc2cc(CCCOC(=O)c3cccc(Br)c3)oc(=O)c2cc1OC	Pf growth 96h inconclusive (no result: NS1 function inh, Shiga toxin inh, Cycloheximide cs)
O=C(NC1CCCCC1)c1ccc(S(=O)(=O)c2ccccc2)cc1	Pf growth 96h inconclusive
COc1cc(C)cc2c(-c3c(O)cc(O)c4c3C[C@H](C)N[C@@H]4C)cc(-c3cc(-c4c(O)cc(O)c5c4C[C@H](C)N[C@@H]5C)c4cc(C)cc(OC)c4c3O)c(O)c12	NS1 function inh 7.9µM (no result: Pf growth 48h, Shiga toxin inh, Pf growth 96h, Cycloheximide cs)
Fc1c(F)c(F)c(N/N=C/c2c[nH]c3ccccc23)c(F)c1F	Pf growth 96h inconclusive, Cycloheximide cs 15.7
COc1ccc(C(=O)N(Cc2ccccc2)c2cccc(C)c2)cc1S(=O)(=O)N1CCOCC1	Pf growth 48h 10µM, Pf growth 96h 5.2µM (no result: NS1 function inh, Shiga toxin inh, Cycloheximide cs)
Cc1ccc(NC(=O)COC(=O)/C=C/c2cccs2)cc1	none
O=C(c1ccc(F)cc1)N1CCN(C(=O)c2ccc([N+](=O)[O-])cc2)CC1	Pf growth 96h inconclusive
CC/C(=N\O)c1ccc(O)c(OC)c1	Pf growth 96h inconclusive
COC(=O)C1=C(c2ccc(F)cc2F)C[C@@H]2CC[C@H]1N2C(=O)NC1CCCCC1	none (no result: NS1 function inh, Shiga toxin inh, Cycloheximide cs)
COc1ccc(/C=C2\CCc3ccccc3C2=O)cc1CN1CCOCC1	Shiga toxin inh 94, Cycloheximide cs 30
CC1SC(c2ccc(F)cc2)N(CCc2ccccc2)C1=O (stereo not given)	Shiga toxin inh 42, Cycloheximide cs 24
Cc1ccc(C(=O)Nc2ccc(C(=O)/C=C/c3cccs3)cc2)cc1	Shiga toxin inh 73.3, Cycloheximide cs 52.4
CC(=O)c1sc(NC(=O)CN2C(=O)C3CCCCC3C2=O)nc1-c1ccccc1 (stereo not given)	none (no result: NS1 function inh, Shiga toxin inh, Cycloheximide cs)
COC(=O)c1ccc(C2C(Oc3ccccc3)C(=O)N2CCc2ccc(F)cc2)cc1 (stereo not given)	Pf growth 48h inconclusive, Pf growth 96h inconclusive
S=C(NCCN1CCOCC1)NC1CCCC1	none (no result: NS1 function inh)
O=C(CCSc1ccc(Cl)cc1)N1CCOCC1	Shiga toxin inh 53, Cycloheximide cs 29
CCOC(=O)c1nc(C)sc1-c1ccnn1S(=O)(=O)c1ccc(C)cc1	Pf growth 48h inconclusive, Pf growth 96h inconclusive
CCOc1ccc2nc(N(CCCN(C)C)C(=O)c3ccc4c(c3)CCCC4)sc2c1	Pf growth 48h inconclusive, Pf growth 96h 5.9µM
Cc1cccc([C@@H]2[C@@H]3C(=O)N(Cc4ccccc4)C(=O)[C@@H]3[C@]3(Cc4ccccc4)C(=O)N(c4ccccc4)C(=O)N23)c1	Pf growth 48h 10.4µM, Pf growth 96h 8.28µM (no result: NS1 function inh, Shiga toxin inh, Cycloheximide cs)
O=C(NNC(=S)Nc1ccc(Cl)cc1Cl)C1CC1	Cycloheximide cs 26
Fc1ccccc1-c1nc(-c2ccc(Br)o2)no1	Shiga toxin inh 85, Cycloheximide cs 57
COc1ccc(OCc2cc(C(=O)NC3CCOCC3)no2)c2ccccc12	Pf growth 48h inconclusive, Pf growth 96h inconclusive, Cycloheximide cs 22
O=C1CC(NS(=O)(=O)c2cccs2)CN1c1ccccc1 (stereo not given)	none (no result: NS1 function inh, Shiga toxin inh, Cycloheximide cs)
CCc1cc(=O)oc2c3c(cc(OCC(=O)N[C@H](C(=O)O)[C@H](C)CC)c12)OC(C)(C)CC3	Pf growth 48h inconclusive, Pf growth 96h inconclusive
CCn1ncc(Br)c1C(=O)NC1CCCCCCC1	Pf growth 96h inconclusive
CC(C)(C)NC(=O)CSc1nc(-c2ccc(F)cc2)cs1	Shiga toxin inh 83, Cycloheximide cs 32
O=C(CSc1ccc(Br)cc1)N1CCOCC1	Shiga toxin inh 46, Cycloheximide cs 27
O=C(O)c1ccc(NC(=O)c2ccccc2NC(=O)c2cccc(Br)c2)cc1	none (no result: Shiga toxin inh)
NC(=O)c1cc2cc(Cl)ccc2oc1=Nc1cccc(C(F)(F)F)c1	none
COc1ccc(CNC(=O)c2ccc3ccccc3n2)cc1	Pf growth 48h inconclusive, Pf growth 96h inconclusive, Cycloheximide cs 26
Cc1ccc(SCc2cc(=O)n3[nH]c(C)nc3n2)cc1	none (no result: Pf growth 96h)
Cc1cc(C)nc(N/C(=N\S(=O)(=O)Cc2ccccc2)Nc2cccc(Cl)c2C)n1	none
C=CCNC(=O)CSc1nnc(-c2ccccc2Br)n1-c1cccc(C(F)(F)F)c1	Pf growth 48h inconclusive, Pf growth 96h inconclusive
CC(C)CC(=O)c1c[nH]c(C(=O)NCCCN2CCOCC2)c1	none
O=C1C=C(N2CCOCC2)C2(CCCCC2)O1	Pf growth 48h inconclusive, Cycloheximide cs 28
CCn1c(C)cc(/C=C2\NC(=O)N(Cc3ccccc3)C2=O)c1C	NS1 function inh inconclusive, Pf growth 96h inconclusive (no result: Pf growth 48h)
CCN(CC)S(=O)(=O)c1ccc(Cl)c(C(=O)Nc2ccc(Cl)cc2[N+](=O)[O-])c1	Pf growth 96h inconclusive
COc1ccc(-n2c(C)cc(C(=O)NC3CCCCC3)c2C)cc1	Pf growth 48h inconclusive, Shiga toxin inh 94, Pf growth 96h inconclusive, Cycloheximide cs 58
COc1cc(/C=C(\C#N)C(=O)c2c[nH]c3ccccc23)cc(OC)c1O	none (no result: NS1 function inh)
c1ccc(CC2CCN(c3ncnc4sccc34)CC2)cc1	Cycloheximide cs 13 (no result: NS1 function inh)
C[C@H](NC(=O)c1[nH]cnc1C(=O)N[C@H](C)c1ccccc1)c1ccccc1	Pf growth 48h inconclusive (no result: NS1 function inh, Shiga toxin inh, Cycloheximide cs)
COCc1cccc(C2=CC(=O)C[C@H](c3ccc(OC)cc3)C2)c1	none (no result: NS1 function inh, Shiga toxin inh, Cycloheximide cs)
COc1nc2ccccc2c(=O)n1-c1ccc(Cl)cc1	none
COc1ccccc1C(=O)NCCC(=O)NNC(=O)C1COc2ccccc2O1 (stereo not given)	none (no result: NS1 function inh, Shiga toxin inh, Cycloheximide cs)
Cc1ccc(-n2nc3c(c2NC(=O)CC(C)C)CS(=O)(=O)C3)c(C)c1	none
O=C(O)c1nn(CCOc2ccc(Br)cc2)c(=O)c2ccccc12	none
CCOP(=S)(OCC)SCC(=O)NC(C)(CC)C(=O)O (stereo not given)	Pf growth 96h 7.4µM (no result: Pf growth 48h)
Cc1nc2cc3c(cc2c(C)c1C(=O)OC(C)C)OCO3	Shiga toxin inh 29, Cycloheximide cs 40
Cc1nc(C(=O)N2CCCC(C(=O)c3cccc(OC(C)C)c3)C2)cs1 (stereo not given)	Pf growth 96h inconclusive
